# Measurements taken from PubChem BioAssay (EPA / NIEHS).
# Inconclusive results are not listed. Calls of active or inactive are those of the source. The calls were made as follows: active = hit-call score of the fitted dose curve at least 0.9, where 1 is the maximum; inconclusive = response in the unintended direction; inactive = score below 0.9.
# Target: human Serotonin, 5-Hydroxytryptamine Receptor 5A (5HT5A), HTR5A (gene 3361) (UniProt P47898)
# Experiment: NVS_GPCR_h5HT5A: NovaScreen (NVS) G Protein-Coupled Receptor Assay for human Serotonin, 5-Hydroxytryptamine Receptor 5A (5HT5A) (AID 2283251)
# Description: NVS_GPCR_h5HT5A is a biochemical, single-readout assay that uses extracted gene-proteins from HEK293 in a cell-free assay. Measurements were taken 1 hour after chemical dosing in a 96-well plate.NVS_GPCR_h5HT5A is one of one assay component(s) measured or calculated from the NVS_GPCR_h5HT5A assay. It is designed to make measurements of radioligand binding, a form of binding reporter, as detected with scintillation counting signals by Filter-based radiodetection technology.Data from the assay component NVS_GPCR_h5HT5A was analyzed into 1 assay endpoint. This assay endpoint, NVS_GPCR_h5HT5A, was analyzed in the positive analysis fitting direction relative to DMSO as the negative control and baseline of activity. Using a type of binding reporter, loss-of-signal activity can be used to understand changes in the binding as they relate to the gene HTR5A. Furthermore, this assay endpoint can be referred to as a primary readout, because the performed assay has only produced 1 assay endpoint. To generalize the intended target to other relatable targets, this assay endpoint is annotated to the gpcr intended target family, where the subfamily is rhodopsin-like receptor.
# Binding assays used specific radioligands (tritiated, iodinated) with non-radioactive competitive displacement ligands in agonist or antagonist protocols (as indicated) and various reference compounds and inhibitors to titrate specific binding to receptors and transporters. Most enzyme assays (CYPs, kinases, phosphatases, proteases, HDACs) used recombinant protein and specific substrates (fluorescence mostly, some colorimetric and radioactive) and inhibitors, followed by a biochemical separation of substrate and product. All assays for the biochemical HTS were initially run in duplicate at a single concentration (10 uM for CYP450 assays and 25 uM for all others). […] Each assay was run with positive and negative controls, and concurrent controls on every plate. The follow-up (secondary) screen tested active chemical-pairs in concentration series, as well as a few additional assays not tested in the primary screen, some selected negative inactives, and several cases re-run in the concentration series for confirmatory purposes.
# Chain of human Serotonin, 5-Hydroxytryptamine Receptor 5A (5HT5A), HTR5A (gene 3361) (P47898 whole entry, looked up): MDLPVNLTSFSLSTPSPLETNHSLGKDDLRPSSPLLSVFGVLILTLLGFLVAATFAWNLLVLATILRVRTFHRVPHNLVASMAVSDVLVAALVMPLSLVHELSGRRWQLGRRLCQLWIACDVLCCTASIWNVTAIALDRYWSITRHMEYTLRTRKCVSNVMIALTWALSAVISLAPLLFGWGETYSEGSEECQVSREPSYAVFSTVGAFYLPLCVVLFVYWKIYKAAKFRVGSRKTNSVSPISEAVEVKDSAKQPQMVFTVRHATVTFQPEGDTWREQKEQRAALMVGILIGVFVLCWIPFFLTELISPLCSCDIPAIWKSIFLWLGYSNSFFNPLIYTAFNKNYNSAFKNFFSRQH
SMILES,AC50,outcome
Nc1ccc(Nc2ccccc2)cc1,11.3 µM (active),
CCCCCCc1ccc(O)cc1O,,inactive
O=C(CCCCCCCCc1cccnc1)N1CCC(C=C(c2ccccc2)c2ccccc2)CC1,,inactive
CCc1cc(SCc2sc(-c3ccc(C(F)(F)F)cc3)nc2CN2CCN(c3ccc(OC)cc3)CC2)ccc1OCC(=O)O,2.36 µM (active),
CCn1nc(Cc2ccccc2)cc1C1CCN(C[C@H]2C[C@H](N(C)[C@@H](C(=O)O)C(C)C)C[C@@H]2c2cccc(F)c2)CC1,13.8 µM (active),
CCOc1cccc(-n2cc(C(=O)N3CCN(c4cc(C(=O)O)c5ccccc5c4)CC3)nc2-c2ccc(C)cc2)c1,34 µM (active),
COc1cccc(-c2ccc(/C=C\CN3CCCCCC3)cc2Cl)c1,22.6 µM (active),
CCOC(=O)COc1ccc2c(c1)CC(NCC(O)c1cccc(Cl)c1)CC2 (stereo not given),18.8 µM (active),
CCC(C)(C)C(=O)O[C@H]1C[C@@H](C)C=C2C=C[C@H](C)[C@H](CC[C@@H]3C[C@@H](O)CC(=O)O3)[C@H]21,,inactive
Cc1[nH]cnc1C[C@H]1CCc2c(C)c3ccccc3n2C1=O,2.93 µM (active),
